Mtb BioA inh – inhibitors of Mycobacterium tuberculosis BioA enzyme. inhibition, % at 9.99 µM. purified M. tuberculosis BioA enzyme, plate reader. 360,000 tested, 0.096% active. AID 602481; in the data active means inhibition above about 40%
Vc quorum ag – induces V. cholerae light production without autoinducers; V. cholerae BH1578 lux reporter, luminescence, 6 h; activation, % at 18.7 µM; 350,000 tested, 0.16% active; AID 588436; in the data active means activation mostly above about 9.7%, no sharp cut-off
GDH-TPI counter – counter-screen for M. tuberculosis FBA inhibitors: GDH-TPI coupled enzymes | GDH-TPI coupled enzyme counterscreen, NADH absorbance | AID 588335 | inhibition, % at 4.8 µM | 360,000 tested, 1.2% active; in the data active means inhibition above about 30%;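 further: 0% = DMSO wells and 100% = wells lacking the enzyme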
Mtb FBA inh – Mtb fructose-bisphosphate aldolase inhibition | P9WQA3 | purified M. tuberculosis FBA, fluorescence read-out | inhibition, % at 1 µM | 360,000 tested, 2.3% active; in the data active means inhibition above about 27%;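 further: 0% = vehicle and 100% = reference inhibitor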
Target sequence (P9WQA3 whole entry, looked up): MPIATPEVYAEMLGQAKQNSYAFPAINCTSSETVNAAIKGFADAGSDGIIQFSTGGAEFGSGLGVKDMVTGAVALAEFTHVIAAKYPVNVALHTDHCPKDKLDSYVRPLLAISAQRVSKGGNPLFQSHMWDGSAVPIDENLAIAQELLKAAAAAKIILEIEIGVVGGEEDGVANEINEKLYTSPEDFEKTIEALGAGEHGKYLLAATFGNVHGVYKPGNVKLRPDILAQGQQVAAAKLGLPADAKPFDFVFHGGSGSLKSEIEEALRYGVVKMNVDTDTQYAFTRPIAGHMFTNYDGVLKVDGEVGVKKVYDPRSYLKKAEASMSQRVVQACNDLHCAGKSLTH
* = called active by the depositor; i = inactive; . = not tested or not shown; + = active, no number. An excerpt weighted towards active compounds, which were near 3% of everything screened.

SMILES | Mtb BioA inh | Vc quorum ag | GDH-TPI counter | Mtb FBA inh
O=c1ccc2cc(O)c(O)cc2o1 | 0 | -3 | 9 | 115*
Nc1ccc2ccc3cccc[n+]3c2c1 | -202 | i | 10 | -5
COc1ccc(C#Cc2ccc3c(c2)O[C@H](CN(C)C(=O)c2ccccn2)[C@@H](C)CN([C@H](C)CO)S3(=O)=O)cc1 | -3 | . | . | .
Nc1ccc(-c2nc3ccccc3s2)cn1 | -2 | 0 | 23 | +
Cc1ccc(S(=O)(=O)Nc2ccc3c(c2)C(=O)N([C@@H](C)CO)C[C@H](C)[C@@H](CN(C)C(=O)Nc2ccccc2)OCCCC[C@H](C)O3)cc1 | -4 | . | . | .
C/C(=N\NC(=O)c1ccncc1)c1ccc(N2CCOCC2)cc1 | 1 | -3 | 17 | 1
O=C(C[C@H]1C=C[C@@H](NC(=O)CN2CCOCC2)[C@H](CO)O1)NCCc1ccccc1 | -4 | . | . | .
C[C@@H]1CN([C@H](C)CO)C(=O)c2cc(-c3ccc(F)cc3)cnc2O[C@H]1CN(C)C(=O)Nc1ccc(F)cc1 | 2 | . | . | .
COc1ccc(NC(=O)N2CCOCC2)cc1 | -2 | -1 | 0 | 4
COC(=O)c1sccc1NC(=S)Nc1cccc(F)c1 | . | -1 | 20 | -1
COc1ccc(/C=C2\CCn3c2nc2cc(C(=O)O)ccc2c3=O)cc1O | 2 | i | 51* | -4
CCCn1c(O)c(N=NC(=O)CNC(=O)c2cccnc2)c2ccccc21 | 13 | 0 | 6 | -4
COc1ccc(COc2cc(-c3cccc(OC)c3)nc3ccc(N)cc23)cc1 | -2 | i | 4 | 54*
Cc1ccc(C(=O)N/C(=C\c2ccc(-c3cccc([N+](=O)[O-])c3)o2)C(=O)NCCCN2CCOCC2)cc1 | 0 | i | 47* | 0
Cc1noc(C)c1S(=O)(=O)Nc1ccc2c(c1)C(=O)N([C@@H](C)CO)C[C@@H](C)[C@@H](CN(C)CC1CCCCC1)O2 | 1 | . | . | .
COC(=O)c1ccc(C(=O)OC)c(NC(=S)N2CCOCC2)c1 | . | 0 | -2 | 26
C[C@H]1CN([C@@H](C)CO)C(=O)c2cc(NC(=O)Cn3cnnn3)ccc2O[C@H]1CN(C)CC1CC1 | -1 | . | . | .
COc1cc(C2C3=C(CC(c4ccco4)CC3=O)Nc3ccccc3N2C(C)=O)cc(OC)c1OC (configuration not stated) | 3 | i | 26 | -3
CNS(=O)(=O)c1cccc(C(=O)OCC(=O)Nc2ccc(-c3nc4ccc(C)cc4s3)cc2)c1 | . | 0 | 23 | 29*
CC(C)C(NC(=O)CN1C(=O)c2cccc3cccc1c23)C(C)C | -1 | 0 | 36* | 2
CC(=O)N(C)C[C@@H]1Oc2ncc(-c3ccc(C(=O)N(C)C)cc3)cc2C(=O)N([C@@H](C)CO)C[C@H]1C | -1 | . | . | .
O=C(COc1ccc2c3c(c(=O)oc2c1)CCCC3)N1C[C@H]2C[C@@H](C1)c1cccc(=O)n1C2 | 7 | -1 | 4 | 19
Cc1cc([N+](=O)[O-])nn1Cc1ccc(C(=O)N/N=C/c2ccc(N(C)C)cc2)cc1 | . | -1 | 40* | -6
Cc1ncc([N+](=O)[O-])n1CCOC(=O)c1cc(Cl)cc(Cl)c1N | . | 0 | 12 | 7
CC1Oc2ccccc2C=C1/C=N/Nc1ccc(C(=O)O)cc1 (configuration not stated) | 1 | i | 34* | 3
SMILES | Mtb BioA inh | Vc quorum ag | GDH-TPI counter | Mtb FBA inh
Cc1ccc(-n2c(C)cc(=O)cc2C)cc1[N+](=O)[O-] | -1 | 25* | 1 | 0
Cc1cc(C(=O)c2cnc(/N=C/N(C)C)s2)cc(C)c1O | 3 | 1 | 19 | -5
COc1ccc(CCNC(=O)c2cnc3scc(C)n3c2=O)cc1OC | 5 | 0 | 33* | 5
Nc1ccc2c(c1)C(=O)N(CCCC(=O)O)C2=O | 0 | 0 | 4 | 0
O=c1c(-c2n[nH]c(=S)n2-c2ccccc2)cccn1Cc1cccc(Cl)c1 | . | 1 | 3 | -2
CC(C)C(=O)Nc1ccccc1C(=O)N/N=C/c1ccc([N+](=O)[O-])cc1 | -1 | i | 35* | 0
C/C(=N\NC(=O)c1ccc(N/N=C(\C)c2ccncc2)cc1)c1ccncc1 | . | i | 31* | -4
CCn1nc2cc(C(=O)NCc3cc(C(F)(F)F)cc(C(F)(F)F)c3)ccc2c1OC | -2 | i | 1 | 39*
Cc1sc(=NC(=O)c2ccco2)n(C)c1-c1ccc(Cl)cc1 | . | -3 | 52* | 5
COc1ccccc1-c1c(C)oc2c(CN3CCN(C)CC3)c(O)ccc2c1=O | -2 | i | 21 | 143*
CCCN(C)C[C@@H]1OCCCC[C@@H](C)Oc2ccc(NS(C)(=O)=O)cc2C(=O)N([C@H](C)CO)C[C@H]1C | 5 | . | . | .
COc1cc(/C=N/NC(N)=S)ccc1OCC(=O)N1CCOCC1 | 0 | 2 | 31* | 0
CCCCCOC(=O)c1c(N)n(CCOC)c2nc3ccccc3nc12 | 4 | 0 | 23 | +
CCn1cc(C(=O)O)c(=O)c2cc(F)c(N3CCN(C(=S)NC(=O)c4ccccc4Cl)CC3)cc21 | 1 | 0 | 11 | 3
Clc1cccc(-c2ccc(/C=N/n3cnnc3)o2)c1Cl | -1 | . | 34* | 3
CN(NC1OC(=O)c2ccccc21)c1ccc(Cl)cc1[N+](=O)[O-] (configuration not stated) | 1 | -1 | 39* | -3
Cc1oc2c(C)c3oc(=O)c4c(c3cc2c1C)CCCC4 | -3 | i | 8 | 1
COc1ccc(-c2cc(C(=O)OCC(=O)NC3CC3)c3ccccc3n2)cc1 | 1 | -4 | 5 | 5
Cc1ccc(S(=O)(=O)N(C)c2nc3ccccc3[nH]c2=S)cc1 | . | i | 9 | 3
Cc1ccc2cc3cc(C(=O)NC4CC4)oc3nc2c1 | -1 | -2 | 49* | 19
CC(O)/C=C/C1OC(=O)CC1Nc1ccc(C=O)cc1 (configuration not stated) | -2 | -1 | 34* | 0
Cn1cccc1/C=N/n1c(-c2ccc(C(C)(C)C)cc2)n[nH]c1=S | 10 | i | 8 | -5
Cc1cccn2c(=O)nc(SCC(=O)N3CCOCC3)nc12 | 9 | 0 | 17 | 4
O=C(NC1CCCCCC1)c1ccc2nc3cc(Cl)ccc3c(=O)n2c1 | . | -1 | 7 | 3
CC(C)CC(=O)OC1C(N2CCOCC2)c2c(ccc(/C=C/C(=O)N3CCOCC3)c2O)OC1(C)C (configuration not stated) | 1 | 0 | 31* | 6
SMILES | Mtb BioA inh | Vc quorum ag | GDH-TPI counter | Mtb FBA inh
C[C@@H]1CN([C@@H](C)CO)C(=O)c2cc(NC(=O)CCN3CCOCC3)ccc2O[C@H]1CN(C)C(=O)Nc1ccc(F)cc1 | 0 | . | . | .
C[C@H]1CN([C@@H](C)CO)C(=O)c2cc(C3=CCCCC3)cnc2O[C@@H]1CN(C)C(=O)Nc1ccc(F)cc1 | -1 | . | . | .
O=C(/C=C/c1ccco1)N1CCN(c2ccc(F)cc2)CC1 | . | i | 4 | -2
CSc1cc(-c2ccccc2)[nH]c(=O)c1C#N | . | 0 | 19 | 34*
COc1cccc2sc3ccc(NCc4ccc5c(c4)OCO5)cc3c(=O)c12 | -1 | 0 | 13 | 2
Cc1ccc2[nH]c(O)c(N=NC(N)=S)c2c1 | 3 | 0 | 38* | -7

Source: PubChem BioAssay (several laboratories)
